Reference: PubChem BioAssay (NCI)
The panel holds about 79,000 compounds, 15% with a hit somewhere; the sample as a whole holds those more often. Calls of active or inactive are those of the source. Rule as the data show it: active = growth inhibition above about 70%; inactive = the rest. Where a SMILES comes first, the peptide text is derived from it. The star is where a group is joined. Cbz = O=C(OCc1ccccc1)*

Legend:
[1] = NCI Yeast Anticancer Drug Screen. Data for the rad50 strain (AID 155);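 also: 0% = growth of vehicle-only cultures of the same strain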; settings: S. cerevisiae rad50 strain growth inhibition; at 50.0 µM; active compounds read high
Method in brief: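 Readout: growth inhibition relative to vehicle-treated cultures. Compound exposure was carried out in a genetically defined yeast strain deficient in DNA damage repair.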

[2] = NCI Yeast Anticancer Drug Screen. Data for the mec2-1 strain (AID 157); settings: S. cerevisiae mec2-1 strain, at 50.0 µM, active compounds read high
Method in brief: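 Mutant yeast (mec2-1) grown with compound; growth inhibition relative to vehicle control reported.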

[3] = NCI Yeast Anticancer Drug Screen. Data for the sgs1 mgt1 strain (AID 161);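 also: 0% = growth of cultures given vehicle only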; settings: S. cerevisiae sgs1 mgt1 strain, at 50.0 µM, active compounds read high
Method in brief: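 This yeast growth screen uses a strain with defined DNA-repair lesions; compound-treated growth is compared with vehicle-treated growth.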

[4] = NCI Yeast Anticancer Drug Screen. Data for the cln2 rad14 strain (AID 165);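 also: 0% = growth equal to vehicle treated cultures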; settings: S. cerevisiae cln2 rad14 strain, at 50.0 µM, active compounds read high
Method in brief: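 Readout is yeast growth inhibition versus vehicle-treated controls, using a strain with cln2 and rad14 alterations exposed to compound.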

[5] = NCI Yeast Anticancer Drug Screen. Data for the bub3 strain (AID 167); settings: S. cerevisiae bub3 mutant strain, at 50.0 µM, active compounds read high
Method in brief: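 Readout: yeast growth inhibition, expressed relative to vehicle-only wells. The test organism is a mutant strain from a panel with lesions in DNA repair or checkpoint genes.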

[6] = NCI Yeast Anticancer Drug Screen. Data for the mlh1 rad18 strain (AID 175); settings: S. cerevisiae mlh1 rad18 strain growth inhibition; at 50.0 µM; active compounds read high
Method in brief: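 Genetically defined yeast (DNA repair-deficient) exposed to compounds; growth inhibition determined relative to vehicle.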

Measured: growth inhibition

N#CC(C#N)=CN1CCNC1=S
inactive: [1] 14.3% | [2] -1.2% | [3] 20.4% | [4] 16.6% | [5] 17.6% | [6] 17.6%

CSC(=NCc1ccccc1)Nc1c(C)cccc1C
inactive: [1] 13.4% | [2] 4.45% | [3] 6.75% | [4] 8.1% | [5] 28.1% | [6] 17.1%

COc1ccc(C(=O)c2ccc(C(=O)O)cc2)c(OC)c1
inactive: [1] -5.4% | [2] -17.5% | [3] -14.6% | [4] -48.6% | [5] 5.95% | [6] -27.6%

Nc1nc2c(nc(Br)n2C2OC(CO)C(O)C2O)c(=O)[nH]1 (stereo not drawn)
inactive: [1] -2.05% | [2] -1.6% | [3] 0.95% | [4] -8.4% | [5] 1.8% | [6] -9.65%

Nc1ncnc2c(C3OC(CO)C(O)C3O)nsc12 (stereo not drawn)
inactive: [1] -6.8% | [2] -23.6% | [3] -37.1% | [4] -15.2% | [5] -32.1% | [6] -38%

CC(=O)c1c(O)cccc1O
inactive: [1] -11.8% | [2] -13.8% | [3] -1.75% | [4] 8.7% | [5] 8.7% | [6] -3.75%

N#CCCNCCC[Si]12OCCN(CCO1)CCO2
inactive: [1] 6.5% | [2] 1.35% | [3] 10.5% | [4] 56.9% | [5] 7.15% | [6] 2.4%

CCOP(C)(=O)/C(Cc1ccc(OC)c(OC)c1)=N\O (stereo not drawn)
inactive: [1] -21.4% | [2] -22.8% | [3] -14.8% | [4] 10.4% | [5] 23% | [6] -17.2%

CCCC(=O)OCC1OC2OC(C)(C)OC2C2OC(C)(C)OC12 (stereo not drawn)
inactive: [1] -4.45% | [2] -2.55% | [3] 10.8% | [4] 8.55% | [5] 15.8% | [6] -6.25%

CCCCC1SC(N)=NC1=O (stereo not drawn)
inactive: [1] 14.9% | [2] -2.35% | [3] 12.5% | [4] 53.2% | [5] 3.9% | [6] -17.7%

C(=C1\CCC/C(=C/c2ccccc2)C1=NNc1ccccc1)/c1ccccc1
inactive: [1] 19.7% | [2] 2.35% | [3] 6.45% | [4] 18.1% | [5] 11% | [6] 24.1%

COCC(=O)c1ccccc1-c1ccccc1
inactive: [1] 13.6% | [2] -2.65% | [3] 3.15% | [4] -4.1% | [5] -11.2% | [6] 0.85%

COc1ccc(Cc2ccc(OC)c3ccccc23)c2ccccc12
inactive: [1] 9.65% | [2] -2.45% | [3] 4.3% | [4] -30.9% | [5] 15.2% | [6] -5.25%

O=c1[nH]c(=O)c2[nH]c(=O)[nH]c2[nH]1
inactive: [1] 8.35% | [2] -7.15% | [3] -13.5% | [4] 27.9% | [5] 7.25% | [6] -17.9%

Cc1c2ccccc2nc(CSc2n[nH]c(=S)s2)[n+]1[O-]
inactive: [1] -8.55% | [2] 18.6% | [3] 8% | [4] -44.5% | [5] 8.5% | [6] 20%

COC(=O)C1=NOC(Cc2ccccc2)C1 (stereo not drawn)
inactive: [1] 10.3% | [2] 6.95% | [3] 0.15% | [4] -35.4% | [5] 6.45% | [6] -4.85%

COc1ccc(-c2c(C(=O)O)cc(O)c3cc(OC)c(OC)cc23)cc1OC
inactive: [1] 6.4% | [2] -2.9% | [3] 5% | [4] 26.4% | [5] 3.3% | [6] -0.75%

O=c1c2[nH]cnc2n(-c2ccccc2)c(=S)n1-c1ccccc1
inactive: [1] 6.5% | [2] 1.8% | [3] -26.1% | [4] -6.55% | [5] -26.9% | [6] 13.8%

O=C1C2=C(Nc3cc(Cl)ccc3N2)OC1c1c[nH]c2ccc(COc3ccccc3)cc12 (stereo not drawn)
inactive: [1] -22.4% | [2] 6.6% | [3] -1.55% | [4] 30.4% | [5] -15% | [6] -4.1%

O=[N+]([O-])c1ccc(NC2CCCCC2)nc1
inactive: [1] 14% | [2] -9.85% | [3] 13.9% | [4] 7.65% | [5] 42.6% | [6] -1.55%

CC1=CC(=O)C=CC1=Nc1ccc(N(C)C)cc1
inactive: [1] 19.3% | [2] 32.6% | [3] 47.9% | [4] 9.35% | [5] 39.4% | [6] 16.4%

COC(=O)[C@]1(C)CCCn2c(=O)n(-c3ccccc3)c(=O)n21
inactive: [1] 13.9% | [2] 11.3% | [3] -6.65% | [4] 9.75% | [5] 13.8% | [6] -21.6%

COc1ccc(COC=O)cc1
inactive: [1] 21.8% | [2] -5.1% | [3] -0.8% | [4] 1.55% | [5] 11.3% | [6] 24.4%

CSc1ccc(NC(=O)Nc2cc(C(C)C)ccc2C)cc1
inactive: [1] 0.6% | [2] 38.4% | [3] 13.9% | [4] -18% | [5] 43.2% | [6] 28.2%

O=C(NNC(=O)c1ccncc1)c1ccncc1
inactive: [1] -22.9% | [2] 1.2% | [3] -9.45% | [4] -30.3% | [5] -2.4% | [6] -23.9%

OCC[N+]1(CCO)CCOCC1
inactive: [1] 7.7% | [2] -2.9% | [3] -0.05% | [4] -15.1% | [5] 5.9% | [6] 6.2%

Cc1ccc(C2(C)CC[C@@H]3C[C@@]32C)c(O)c1 (stereo partly drawn)
active: [1] 91.2% | [2] 93.8% | [3] 93.5% | [4] 92.2% | [5] 92.7% | [6] 91.8%

CCOC(=O)C(NC(C)=O)C(=O)OCC
inactive: [1] -3.4% | [2] 10.2% | [3] 3.5% | [4] -12.6% | [5] -7.15% | [6] -16.4%

COc1cc2c(c(OC)c1OC)-c1ccc(SC)c(=O)cc1C(N=C(NC1OCC(OC(C)=O)C(OC(C)=O)C1OC(C)=O)SN(NC(=O)OCc1ccccc1)C(=O)OCc1ccccc1)CC2 (stereo not drawn)
inactive: [1] 5.6% | [2] 10.4% | [3] 24.4% | [4] -11.7% | [5] -1.55% | [6] 32.3%

CC(O)C(NC(=O)C(Cc1ccc(O)cc1)NC(=O)OCc1ccccc1)C(=O)O (stereo not drawn) (Cbz-Tyr-Thr-OH; configuration not given here)
inactive: [1] -9.65% | [2] -4.25% | [3] -2.05% | [4] -35.8% | [5] -4.85% | [6] -0.7%

COc1cccc(NC(=O)CC(=O)N/N=C/c2ccc(N(CCC#N)CCC#N)c(I)c2)c1
inactive: [1] 29.6% | [2] 8.95% | [3] 7.7% | [4] 9.55% | [5] -5.55% | [6] 28.7%

CCc1ccccc1NC(=O)C(=O)C1C(=O)N(c2ccccc2)N=C1N (stereo not drawn)
inactive: [1] -10.2% | [2] -31.4% | [3] -3% | [4] 21.4% | [5] -34.5% | [6] -22%

O=C1CC(NC(=O)C(F)(F)F)c2c1csc2Br (stereo not drawn)
inactive: [1] -20.6% | [2] -2.55% | [3] -9.1% | [4] -12.6% | [5] -11% | [6] 20.2%

COc1ccccc1N/N=c1\c2nc3ccccc3nc1n(-c1ccccc1C)c(=S)n2-c1ccccn1
inactive: [1] 3.4% | [2] 5.1% | [3] 16.3% | [4] -0.75% | [5] 0.9% | [6] 8.85%

N=C1C(O)=CC(=O)C(O)=C1C(=O)O
inactive: [1] -9.1% | [2] 3.9% | [3] 0% | [4] 1.95% | [5] -13% | [6] 3.7%

Nc1c(Cl)cc2c(c1Br)C(=O)c1ccccc1C2=O
inactive: [1] 13.7% | [2] -3.5% | [3] 1.1% | [4] 23.4% | [5] 11.9% | [6] 19.5%

CCOC(=O)/C(=C\c1ccccc1Cl)C(C)=O
active: [1] 99.3% | [2] 98.8% | [3] 99.5% | [4] 98.5% | [5] 98.8% | [6] 99.5%

COc1cc(N=C(N)N=C(N)N)c2ncccc2c1
inactive: [1] -3.1% | [2] -18.1% | [3] -11.9% | [4] -41% | [5] -3.75% | [6] -13.2%
